hcDAF12 agonist: H. contortus DAF-12 activation, primary screen; HEK293 hcDAF-12 lit1-tk-luc reporter, luminescence; 0% DMSO, 100% Δ7-dafachronic acid; activation, % at 6.8 µM; 370,000 tested, 1.4% active; AID 652067;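 active means activation above the mean of all tested compounds plus 3 SD, cut at about 5.5% in these data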;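 further: 100% = response to 3 µM Δ7-dafachronic acid high control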
SMARCA2 activ: activators of SMARCA2 function; MG213 cells, MMTV-luciferase reporter, dexamethasone, overnight; 370,000 tested, 1% active; activation, % at 9.1 µM; in the data active means activation above about 7.8%;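 further: 0% = vehicle wells and 100% = reference activator wells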
DAX1 inh-1: DAX1 (NR0B1) inhibition, primary screen | HEK293T StAR-luciferase reporter, SF-1/DAX-1 repression relief | inhibition, % at 6.8 µM | AID 652010 | 370,000 tested, 1.1% active;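 active means inhibition above the mean over all tested compounds plus 3 SD, cut at about 3.6% in these data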;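 further: 0% = DAX-1 cells with DMSO and 100% = cells lacking DAX-1 with DMSO; higher inhibition means more luminescence from relief of DAX-1 repression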
ssDAF-12 act: activators of S. stercoralis DAF-12 nuclear receptor; activation, % at 6.8 µM; AID 652126; HEK293 ssDAF-12/GRIP1 lit1-tk-luc reporter, luminescence; % of 3 µM dafachronic acid response; 370,000 tested, 1% active;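 active means activation above the mean over all tested compounds plus 3 SD, cut at about 0.9% in these data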;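 further: 0% = DMSO-only wells and 100% = 3 µM delta7-dafachronic acid wells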
hgDAF-12 ag: agonists of H. glycines DAF-12 nuclear receptor; HEK293 GAL4-hgDAF12 UAS-luciferase reporter, agonist luminescence; normalized to butyrate control; activation, % at 6.8 µM; 370,000 tested, 1.8% active; AID 687014;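 active means activation above a cutoff set at the mean of all screened compounds plus 3 SD, cut at about 10% in these data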;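 further: 0% = DMSO wells and 100% = sodium butyrate wells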
DAX1 inh-2: inhibitors of human orphan nuclear receptor DAX1 (NR0B1); P51843; 340,000 tested, 0.99% active; AID 504766; inhibition, % at 6.75 µM; HEK293 Gal4-DAX1 luciferase reporter, luminescence;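 active means inhibition above the mean over all tested compounds plus 3 SD, cut at about 4.2% in these data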;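 further: 0% = DAX1-transfected cells with DMSO and 100% = empty-vector control cells with DMSO; inhibition shows as a rise in luminescence from relieved DAX1 repression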
Target sequence (P51843 207-470 limits assumed): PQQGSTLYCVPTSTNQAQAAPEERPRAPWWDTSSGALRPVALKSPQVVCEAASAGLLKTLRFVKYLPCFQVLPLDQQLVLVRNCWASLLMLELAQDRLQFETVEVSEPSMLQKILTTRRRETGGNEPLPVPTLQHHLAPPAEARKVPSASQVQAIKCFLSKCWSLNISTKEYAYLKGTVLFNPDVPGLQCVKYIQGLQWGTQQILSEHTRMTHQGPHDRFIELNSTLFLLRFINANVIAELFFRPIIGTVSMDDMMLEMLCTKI
LXRb hcDAF ctr: activates human LXR-beta, counter-screen for hcDAF-12 agonists; HEK293 Gal4-LXR tk-luc reporter, luminescence, 24 h; normalized: DMSO 0%, positive control 100%; 3,400 tested, under 10 active; AID 743027; activation, % at 6.8 µM; shares compounds with hcDAF12 agonist;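 active means mean percent activation of the reporter above a cutoff set as the average over tested compounds plus their standard deviation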
Target sequence (P55055 whole entry, looked up, the tested form may be a part): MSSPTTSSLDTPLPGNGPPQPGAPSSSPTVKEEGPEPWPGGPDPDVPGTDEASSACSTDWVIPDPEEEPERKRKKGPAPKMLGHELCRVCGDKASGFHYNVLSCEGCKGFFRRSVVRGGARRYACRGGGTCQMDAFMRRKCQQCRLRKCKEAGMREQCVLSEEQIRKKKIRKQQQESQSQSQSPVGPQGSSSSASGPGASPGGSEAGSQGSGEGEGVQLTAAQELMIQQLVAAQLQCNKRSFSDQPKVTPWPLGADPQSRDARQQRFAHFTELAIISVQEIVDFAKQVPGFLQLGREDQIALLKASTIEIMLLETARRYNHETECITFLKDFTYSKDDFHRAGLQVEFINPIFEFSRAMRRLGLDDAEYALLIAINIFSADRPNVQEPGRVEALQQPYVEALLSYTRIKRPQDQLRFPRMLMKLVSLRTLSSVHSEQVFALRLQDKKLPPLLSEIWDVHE
hcDAF12 ag: hcDAF-12 agonism, confirmation assay; shares compounds with hcDAF12 agonist; HEK293 hcDAF-12 lit1-tk-luc reporter, luminescence; % of Δ7-dafachronic acid response; activation, % at 6.8 µM; 3,400 tested, 61% active;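 active means mean activation across triplicate tests above the threshold derived from the earlier primary screen, cut at about 5.5% in these data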;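 further: 0% = DMSO only wells and 100% = 3 µM Δ7-dafachronic acid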
Numbers without * were called inactive; · = not tested or not shown. Compounds with a hit are over-represented: about 4.8% of the library has one in this group of screens.

SMILES	hcDAF12 agonist	SMARCA2 activ	DAX1 inh-1	ssDAF-12 act	hgDAF-12 ag	DAX1 inh-2	LXRb hcDAF ctr	hcDAF12 ag
C/C(=N\O)c1sc(-c2ccccc2)nc1C	11.5*	7.9*	3.8*	1.1*	11.9*	2.3	1.1	7.2*
O=C(CCNS(=O)(=O)c1ccc(OC(F)(F)F)cc1)Nc1cccc(S(=O)(=O)N2CCCC2)c1	-1.0	-1.7	0.1	-1.3	-3.4	-0.5	·	·
Cc1ccnc(NS(=O)(=O)c2ccc(NC(=O)c3ccc(S(=O)(=O)N4CC(C)OC(C)C4)cc3)cc2)n1 (stereo not given)	19.4*	0.0	1.3	-1.2	0.1	0.1	-0.1	0.9
N#CC1=C(N)C(C#N)(C#N)C2(C(=O)Nc3ccccc32)C2CCCC=C12 (stereo not given)	6.8*	-1.8	1.1	-0.1	-1.5	-1.6	-0.4	0.9
COC(=O)C[C@H]1CC[C@@H]2[C@@H](COc3ccc(NC(=O)c4ccno4)cc3C(=O)N2C)O1	-3.7	-2.7	0.3	-1.5	-2.8	·	·	·
COc1cc(C(=O)COC(=O)c2ccc3c(c2)OCCO3)cc(OC)c1OC	-1.0	0.7	0.5	-1.0	0.6	1.0	·	·
CC1(C2CC2)NC(=O)N(CC(=O)N2CCN(c3cccc(C(F)(F)F)c3)CC2)C1=O (stereo not given)	-2.3	-2.6	-1.3	-0.7	-4.6	-0.4	·	·
CS(=O)(=O)c1ccccc1C(=O)Nc1ccc(-c2nc3ccccc3[nH]2)cc1	1.7	7.7	0.2	-1.1	8.3	0.6	·	·
CN(C)CCCN(C(=O)COc1ccc(Cl)cc1)c1nc2c(F)cccc2s1	-0.9	-4.9	-0.5	-0.8	0.7	0.7	·	·
c1ccc(C(Cc2nc(-c3cccnc3)no2)c2ccccc2)cc1	-2.8	1.1	-1.0	-1.7	-2.9	0.1	·	·
Cn1c(=O)cc(OCCCC(=O)NCc2ccco2)c2ccccc21	-0.9	2.0	0.8	-0.8	2.4	0.9	·	·
COc1ccc(CCNC(=O)c2ccc3c(c2)S(=O)(=O)N=C2CCCCCN23)cc1	-1.0	-1.0	-1.5	-1.2	-1.5	0.3	·	·
N#C/C(=C/c1ccc(N2CCCCC2)cc1)c1cccc(F)c1	8.8*	3.1	1.0	-0.9	6.6	0.2	0.8	1.8
COc1ccc2nc(N3C(=O)C(O)=C(C(=O)c4ccco4)C3c3ccc(C)o3)sc2c1 (stereo not given)	0.9	2.1	1.1	-0.4	6.2	2.1	·	·
CCn1c(/C=C/c2c[nH]c3ccccc23)nc2ccccc2c1=O	8.6*	6.4	3.2	1.4*	11.7*	5.2*	1.5	7.8*
Cc1ccsc1C(=O)N/N=C/C=C/c1ccccc1[N+](=O)[O-]	-0.2	6.7	0.8	-0.6	4.9	0.5	·	·
O=C(N/N=C/c1cn(-c2ccccc2)nc1-c1cc2ccccc2o1)c1cccnc1	8.6*	2.5	0.7	1.2*	3.5	0.4	1.2	11.3*
COc1ccc(-c2nc(NCCCN(C)C)c3ccccc3n2)cc1	10.0*	5.0	1.9	0.3	9.2	6.7*	0.1	9.3*
CC(=O)c1ccc(OCc2cc(C(=O)N(C)C3CCOC3)no2)cc1 (stereo not given)	7.1*	4.6	4.0*	0.6	10.9*	2.6	0.6	6.8*
O=C(O)c1ccccc1CSc1nc2ccccc2[nH]1	-0.8	2.6	-0.2	-0.1	3.6	-0.1	·	·
CC(C)c1ccc(NC(=O)c2sccc2-n2cccc2)cc1	11.4*	2.5	1.1	-0.2	12.0*	-0.3	0.3	8.9*
CNc1cncc(-c2ccc(F)c(F)c2)n1	-1.7	-2.6	1.1	-1.6	5.2	·	·	·
COc1ccc(C)c(NC(=O)[C@@H]2CCCN2S(=O)(=O)c2cccc3cccnc23)c1	-1.9	·	·	-2.1	-2.2	·	·	·
Nc1ccc(NC(=O)c2cccs2)cc1	-0.7	-4.5	1.4	-1.7	-1.2	-0.5	·	·
O=[N+]([O-])c1ccc(Nc2nc(Cl)nc(NCCO)n2)cc1	6.8*	-4.8	1.6	0.6	1.8	-1.0	-0.1	4.7
SMILES	hcDAF12 agonist	SMARCA2 activ	DAX1 inh-1	ssDAF-12 act	hgDAF-12 ag	DAX1 inh-2	LXRb hcDAF ctr	hcDAF12 ag
O=C1c2ccccc2CCC12N=NCC2c1ccc(Cl)cc1 (stereo not given)	7.4*	1.7	0.8	0.2	4.0	-2.8	0.1	5.0
O=c1cc(/C=C/c2ccccc2)oc2ccccc12	6.9*	4.5	3.7*	1.6*	12.2*	0.6	1.4	9.4*
Cc1[nH]n(C(N)=S)c(=O)c1N=Nc1ccc2ccccc2c1	15.2*	3.9	2.8	1.3*	12.6*	1.0	0.8	9.0*
N#Cc1c(NC(=O)c2ccccc2)sc2c1CCCCC2	7.0*	5.9	3.0	1.0*	12.8*	1.5	1.0	5.9*
Cc1c(N=NC2=C(O)CCCC2=O)c(=O)n(-c2ccccc2)n1C	0.9	-0.1	0.5	-1.6	6.3	0.1	·	·
CC(=O)N[C@H](Cc1c[nH]c2ccccc12)C(=O)O	8.2*	0.7	-0.1	-0.3	0.8	-0.7	-0.4	-0.3
C=CCn1c(O)c(N=Nc2ccccc2[N+](=O)[O-])c2ccccc21	6.7*	-2.5	1.2	1.1*	4.7	1.4	0.2	8.4*
Cn1ncc([N+](=O)[O-])c1C(=O)N1CCCCCC1	-1.0	-1.1	0.5	-0.5	0.1	1.0	·	·
CC(C)Oc1ccc(C(=O)Nc2nc3ccccc3[nH]2)cc1	8.7*	1.6	1.4	-0.2	2.1	-2.1	0.2	-0.7
COc1ccccc1C(=O)N/N=C(\C)CC(=O)Nc1ccccc1NC(C)=O	1.1	-3.2	0.4	0.3	3.9	1.0	·	·
COC(=O)c1ccc(C(=O)Nc2ccc(F)cc2)cc1	2.2	3.6	0.3	-1.2	2.2	1.7	·	·
CCc1nc2sccc2c(=O)n1N	0.0	-1.4	0.0	-1.1	1.7	0.5	·	·
O/N=C/C1=C(Cl)c2ccccc2CC1	-1.3	-3.2	-0.7	-1.5	-2.4	-0.9	·	·
CC1CCc2nc(/C(C#N)=C/c3cccnc3)sc2C1 (stereo not given)	7.1*	5.0	3.8*	0.3	13.3*	6.4*	1.0	5.2
NNC(=O)c1nc2ccccc2s1	2.1	1.6	3.2	0.4	5.4	1.4	·	·
Clc1c(CSc2nc3ccccc3o2)nc2ccccn12	7.0*	-0.7	4.2*	0.8	10.5*	0.5	1.2	7.0*
N/C(=N/OC(=O)c1cccc([N+](=O)[O-])c1)c1cccc([N+](=O)[O-])c1	-1.6	-1.5	-0.5	-1.6	1.0	-0.6	·	·
O=C(Nc1ccccc1Cl)C(=O)c1cn(CC(=O)N2CCOCC2)c2ccccc12	7.6*	0.8	0.7	0.3	6.7	2.4	0.9	8.6*
O=C1c2cccnc2C(=O)N1Cc1ccc(S(=O)(=O)N2CCOc3ccc(Cl)cc32)cc1	·	·	·	·	·	0.6	·	·

Screens: PubChem, The Scripps Research Institute Molecular Screening Center
